Experimental data as given in the supplement of paper PMC3545927.
Some of the results follow. How many sequences the whole screen found active is unknown.

Molecular target: furin, P09958
Assay: furin cleavage Z-score vs untreated control; higher = more cleavage, active = 3.5 or more, inactive = 1 or less, 8 variable residues between constant flanks
Summary of the method: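 Magnetic beads held 8-mer peptides by the N-terminus, each fused to a cDNA oligonucleotide, and purified furin was added for 7.5, 15 or 30 min. Released DNA was sequenced after PCR adapter tagging. The cleavage Z-score is the log count relative to furin-free reactions, lowess-adjusted and divided by median absolute deviation.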
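Also: purified furin at 1:10 enzyme:substrate in 50 mM HEPES pH 7.5.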

Sequence of furin, P09958 (P09958 whole entry): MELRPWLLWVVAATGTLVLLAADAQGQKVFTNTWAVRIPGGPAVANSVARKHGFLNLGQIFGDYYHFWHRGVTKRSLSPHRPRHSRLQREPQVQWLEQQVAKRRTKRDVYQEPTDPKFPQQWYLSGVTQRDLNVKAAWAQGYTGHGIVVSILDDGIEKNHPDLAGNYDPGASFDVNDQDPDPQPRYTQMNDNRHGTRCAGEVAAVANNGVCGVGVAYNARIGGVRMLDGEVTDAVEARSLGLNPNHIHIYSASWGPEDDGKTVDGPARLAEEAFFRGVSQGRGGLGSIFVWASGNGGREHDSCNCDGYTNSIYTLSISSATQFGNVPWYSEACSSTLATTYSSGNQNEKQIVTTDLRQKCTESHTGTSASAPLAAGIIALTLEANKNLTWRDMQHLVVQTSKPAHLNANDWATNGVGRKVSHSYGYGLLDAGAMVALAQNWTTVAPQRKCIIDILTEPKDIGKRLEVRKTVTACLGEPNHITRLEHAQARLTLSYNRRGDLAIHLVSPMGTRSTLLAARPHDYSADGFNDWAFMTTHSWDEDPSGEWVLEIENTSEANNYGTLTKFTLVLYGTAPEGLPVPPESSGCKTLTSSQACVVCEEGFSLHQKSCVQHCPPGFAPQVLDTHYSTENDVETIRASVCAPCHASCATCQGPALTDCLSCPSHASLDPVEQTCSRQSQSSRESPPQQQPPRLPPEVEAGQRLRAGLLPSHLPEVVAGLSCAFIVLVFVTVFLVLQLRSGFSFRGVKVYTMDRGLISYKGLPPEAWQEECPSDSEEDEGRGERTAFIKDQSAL

Row | Sequence | furin cleavage Z-score (7.5 min) | furin cleavage Z-score (15 min) | furin cleavage Z-score (30 min)
1 | CAEHRLEAACAGNASASA [HC479] | 1.04 | -1.24 (inactive) | -0.381 (inactive)
2 | CAMEECSQPLAGNASASA [HC1759] | 1.51 | 1.8 | 0.466 (inactive)
3 | CAEYVVCCSMAGNASASA [HC2129] | -0.0811 (inactive) | -0.535 (inactive) | -0.778 (inactive)
4 | CASTPCSFHLAGNASASA [HC2527] | -0.634 (inactive) | 0.268 (inactive) | 1.39
5 | CAAAYCLSTGAGNASASA [HC996] | 0.288 (inactive) | 0.367 (inactive) | -0.487 (inactive)
6 | CANAYTTGPCAGNASASA [HC1192] | 0.653 (inactive) | 0.298 (inactive) | 0.115 (inactive)
7 | CAMEECSQSLAGNASASA [HC1757] | 0.758 (inactive) | -0.436 (inactive) | 0.392 (inactive)
8 | CAMRSRNGRWAGNASASA [FS-830] | 0.613 (inactive) | 0.727 (inactive) | 2.67
9 | CARAQRFWSWAGNASASA [FS-3242] | -0.658 (inactive) | -0.187 (inactive) | -0.233 (inactive)
10 | CATAKREKRWAGNASASA [FS-1421] | 7.45 (active) | 10.5 (active) | 8.76 (active)
11 | CAHRCRHKRWAGNASASA [FS-133] | 5.93 (active) | 10.1 (active) | 8.03 (active)
12 | CAEVVTSQWVAGNASASA [HC2222] | -0.277 (inactive) | -0.189 (inactive) | 0.204 (inactive)
13 | CATTPCGGSWAGNASASA [HC62] | -1.67 (inactive) | 0.588 (inactive) | -0.211 (inactive)
14 | CADTMEECSQAGNASASA [HC1818] | -0.715 (inactive) | -1.26 (inactive) | -0.384 (inactive)
15 | CAVKGRGRRDAGNASASA [FS-889] | 10.2 (active) | 9.87 (active) | 8.49 (active)
16 | CAVWKRRAEDAGNASASA [FS-2624] | 0.714 (inactive) | -0.547 (inactive) | 0.046 (inactive)
17 | CALNERIRRDAGNASASA [FS-940] | 13.3 (active) | 15.6 (active) | 11.4 (active)
18 | CAVHVRIRRDAGNASASA [FS-1428] | 15.3 (active) | 15.9 (active) | 11.3 (active)
19 | CALPGRDGRDAGNASASA [FS-457] | -0.75 (inactive) | 1.1 | 0.0293 (inactive)
20 | CAGNNTLHCPAGNASASA [HC448] | 0.837 (inactive) | 0.103 (inactive) | 0.597 (inactive)
21 | CAYSTYGKFLAGNASASA [HC807] | 0.775 (inactive) | -0.645 (inactive) | -0.0395 (inactive)
22 | CAHVGPGEGAAGNASASA [HC1113] | -0.488 (inactive) | 0.461 (inactive) | -1.05 (inactive)

Row | Sequence | furin cleavage Z-score (7.5 min) | furin cleavage Z-score (15 min) | furin cleavage Z-score (30 min)
23 | CAKESRGARGAGNASASA [FS-447] | -0.759 (inactive) | -0.656 (inactive) | -0.69 (inactive)
24 | CARLCRSVSGAGNASASA [FS-1859] | 0.288 (inactive) | 0.971 (inactive) | 1.11
25 | CAKLKLTPIAAGNASASA [HC1637] | -0.816 (inactive) | -1.09 (inactive) | -2.93 (inactive)
26 | CAQKRREKKAAGNASASA [FS-79] | -0.611 (inactive) | 2.25 | 1.6
27 | CAKERREKRAAGNASASA [FS-601] | 5.22 (active) | 4.77 (active) | 4.29 (active)
28 | CARLEREKRAAGNASASA [FS-859] | 7.92 (active) | 10 (active) | 6.63 (active)
29 | CARLCRRSRAAGNASASA [FS-1561] | 6.16 (active) | 7.37 (active) | 6.05 (active)
30 | CAKERRYARKAGNASASA [FS-257] | 4.36 (active) | 5.28 (active) | 4.54 (active)
31 | CARLRDSGRAAGNASASA [FS-85] | 0.0348 (inactive) | -1.47 (inactive) | -0.955 (inactive)
32 | CAHAPTGSGKAGNASASA [HC775] | 0.395 (inactive) | -1.05 (inactive) | -0.0524 (inactive)
33 | CAMEGCSQHLAGNASASA [HC1716] | 1.23 | 0.47 (inactive) | 0.552 (inactive)
34 | CAAEMEECSQAGNASASA [HC1783] | -0.835 (inactive) | 2.03 | -0.939 (inactive)
35 | CASTPCSSHLAGNASASA [HC2537] | -0.548 (inactive) | -0.18 (inactive) | 0.0993 (inactive)
36 | CAEVVTSTFVAGNASASA [HC2227] | 0.885 (inactive) | 0.0423 (inactive) | 0.809 (inactive)
37 | CASRPSWGPTAGNASASA [HC212] | -1.22 (inactive) | 0.133 (inactive) | -0.131 (inactive)
38 | CAPTRRRWREAGNASASA [FS-1386] | 5.77 (active) | 5.98 (active) | 7.12 (active)
39 | CAEVAERKREAGNASASA [FS-1195] | -1.19 (inactive) | 1.03 | 0.657 (inactive)
40 | CAYRFVAPGEAGNASASA [HC910] | -0.691 (inactive) | -0.942 (inactive) | -0.913 (inactive)
41 | CAPSRRRKREAGNASASA [FS-1385] | 13.2 (active) | 15 (active) | 9.92 (active)
42 | CAYRTRRKREAGNASASA [FS-637] | 9.23 (active) | 8.28 (active) | 6.71 (active)
43 | CAIPKARRPEAGNASASA [HC193] | -0.401 (inactive) | -0.306 (inactive) | -0.34 (inactive)
44 | CAPSPEFFTEAGNASASA [HC1219] | -1.44 (inactive) | -0.301 (inactive) | -0.0659 (inactive)
